Sampled rows, rich in hits. Any-hit rate of the full collection: about 6.5%.
VACV mCherry inh = inhibitors of vaccinia virus infection (mCherry reporter signal); 0.63% of 310,000 active; Vaccinia virus mCherry reporter infection, fluorescence; Potency, µM (highest dose often 36.5 µM), for the others: at the highest dose activity change, negative = inhibition, most hits filed as inhibitors; AID 720579; calls by dose curve; tested in A549 cells; note: potency is the fitted concentration of half-maximal effect; nearly all actives have a fitted effect of over 35% in size
FMDV inh = blocks foot and mouth disease virus. FMDV antiviral cell-based qHTS. Potency, µM (titrated, usually from 57.9 µM), without a hit: at the top dose activity change, negative = inhibition, actives largely listed as inhibitors. 1.2% of 410,000 active; calls by dose curve; tested in HEK293T cells; note: read-out not given here; potency is the fitted concentration of half-maximal effect; nearly all actives have a fitted effect of over 45% in size
VACV Venus inh = inhibitors of vaccinia virus (Venus reporter); Vaccinia virus Venus reporter expression, fluorescence; Potency, µM (titrated, usually from 36.5 µM), for inactives: at the top dose activity change, negative = inhibition, usual class: inhibitors; 0.46% of 330,000 active; calls by dose curve; tested in A549 cells; note: potency is the fitted concentration of half-maximal effect; nearly all actives have a fitted effect of over 30% in size
MARV entry inh = Marburg virus entry inhibition; Marburg virus pseudotyped entry inhibition, cell reporter; Potency, µM (top dose mostly 37.8 µM), inactives show at the top dose activity change, negative = inhibition, most hits filed as inhibitors; 1.8% of 300,000 active; calls by dose curve; tested in HEK293 cells; note: potency is the fitted concentration of half-maximal effect
HCMV antiviral = human cytomegalovirus inhibition. activity change, negative = inhibition, % at 57.5 µM. 4.5% of 410,000 active. HFF cells, HCMV-luciferase reporter, 72 h; hits give low values; in the data active = activity change below about -60%; inconclusive = no clear call, values can overlap the other calls; inactive = above about -39%
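Steps: HFFs plated, 16 h 37C; compounds added; HCMV-luciferase added to MOI 1 PFU/cell; 72 h 37C; OneGlo reagent, 5 min room temperature; luminescence read, normalized to controls.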
Lassa entry inh = blocks Lassa virus binding to or entry into cells; Lassa virus pseudotype entry inhibition, cell reporter; Potency, µM (highest dose often 37.9 µM), for the others: at the top dose activity change, negative = inhibition, usual class: inhibitors; 1.2% of 300,000 active; AID 540256; calls by dose curve; tested in HEK293 cells; note: potency is the fitted concentration of half-maximal effect; nearly all actives have a fitted effect of over 50% in size
Numbers without * were called inactive; [ ] = remark or other dose. % is set by controls: 0 for no effect and ±100 for the full control effect.

Results for Cc1ccc(CNC(=O)CCN2C(=O)C(C)Oc3ccc(C)cc32)cc1 (stereo unspecified) ?
VACV mCherry inh: -3%; FMDV inh: -8%; VACV Venus inh: -8%; MARV entry inh: inconclusive; HCMV antiviral: -3; Lassa entry inh: 11%[46.1 µM]

Results for COc1ccccc1NC(=O)c1oc2ccccc2c1NC(=O)Cc1ccccc1 ?
VACV mCherry inh: -26%; FMDV inh: -23%; VACV Venus inh: inconclusive; MARV entry inh: 3%[46.1 µM]; HCMV antiviral: -2; Lassa entry inh: -2%[46.1 µM]

Results for COc1cc(OC)c2c(-c3cccc(-c4ccc(OC)c(F)c4)c3)cc(=O)oc2c1 ?
VACV mCherry inh: inconclusive; FMDV inh: -8%; VACV Venus inh: inconclusive; HCMV antiviral: -68*

How did COc1cc(Cl)ccc1OCc1cc(C(=O)NCC(C)c2ccccc2)no1 (stereo unspecified) do in these assays?
FMDV inh: -2%; HCMV antiviral: -16

How did Cc1noc(C)c1COc1ccccc1C(=O)N1CCN(S(=O)(=O)c2ccccc2Br)CC1 do in these assays?
FMDV inh: inconclusive; HCMV antiviral: -86*

What do the screens show for `Cc1cc(C(=O)CCl)c(C)n1CCc1ccc(F)cc1`?
VACV mCherry inh: -8%; FMDV inh: 28µM*; VACV Venus inh: -2%; MARV entry inh: inconclusive; HCMV antiviral: -83*; Lassa entry inh: inconclusive

How did CNc1ccccc1C(C)(C)c1cc(-c2cccc([N+](=O)[O-])c2)no1 do in these assays?
VACV mCherry inh: inconclusive; FMDV inh: -8%; VACV Venus inh: -4%; MARV entry inh: 4.5µM*; HCMV antiviral: inconclusive; Lassa entry inh: inconclusive

What do the screens show for `COc1cccc(N2CCN(C(=O)c3ccc4c(Cl)c5c(nc4c3)CCCC5)CC2)c1`?
VACV mCherry inh: 2%; FMDV inh: inconclusive; VACV Venus inh: 7%; MARV entry inh: -11%[46.1 µM]; HCMV antiviral: -75*; Lassa entry inh: inconclusive

Results for COc1cc2c(cc1NC(=O)CN(C)Cc1nc3ccccc3c(=O)[nH]1)oc1ccccc12 ?
FMDV inh: 2%; MARV entry inh: 23µM*; HCMV antiviral: -14; Lassa entry inh: inconclusive

Results for COc1ccc(-c2nn(C)c3sc(C(=O)N4CCN(c5cccc(Cl)c5)CC4)cc23)cc1OC ?
VACV mCherry inh: -18%; FMDV inh: -24%; VACV Venus inh: -3%; MARV entry inh: -13%[46.1 µM]; HCMV antiviral: -10; Lassa entry inh: inconclusive

Results for Cc1cccc2c(N)c3c(nc12)CCCC3 (tested in a mixture with another compound) ?
FMDV inh: -18%; HCMV antiviral: -33

Results for Cc1ccc(Cl)cc1-c1cc(C(=O)NCc2cc(C(F)(F)F)cc(C(F)(F)F)c2)[nH]n1 ?
VACV mCherry inh: -27%; FMDV inh: 40µM*; VACV Venus inh: inconclusive; HCMV antiviral: -10

How did COc1ccc(NC(=S)Nc2nc(CC(=O)Nc3ccccc3OC)cs2)cc1 do in these assays?
FMDV inh: 22µM*; MARV entry inh: inconclusive; HCMV antiviral: inconclusive; Lassa entry inh: inconclusive

What do the screens show for `CN1CCN(C2=C(Cl)C(=O)N(CCc3ccccc3)C2=O)CC1`?
FMDV inh: 21%; MARV entry inh: -1%; HCMV antiviral: -68*; Lassa entry inh: -17%

How did O=S(=O)(Nc1c(S(=O)(=O)c2ccccc2)c2nc3ccccc3nc2n1C1CCCCC1)c1ccccc1 do in these assays?
VACV mCherry inh: 13µM*; FMDV inh: inconclusive; VACV Venus inh: 10µM*; MARV entry inh: 1%; HCMV antiviral: 35; Lassa entry inh: -5%

Results for Cc1ccc(NC(=O)C(c2ccccc2)N(C)C)cc1Cl (stereo unspecified) ?
VACV mCherry inh: inactive; FMDV inh: 74%; VACV Venus inh: -14%; MARV entry inh: 11µM*; Lassa entry inh: inconclusive

Results for Cc1ccccc1C(=O)Nc1nnc(S(=O)(=O)N2CCCc3ccccc32)s1 ?
VACV mCherry inh: -9%; FMDV inh: 4%; VACV Venus inh: -3%; HCMV antiviral: 13; Lassa entry inh: 7%[46.1 µM]

Screens: PubChem, National Center for Advancing Translational Sciences (NCATS)
